The list is not random: actives were taken first. Their share in the collection is about 1.4%.
HTR5A inv ag = HTR5A inverse agonists in luminescence cell assay, primary screen, counter-screen for OPRM1-OPRD1 heterodimer inverse agonist project, full-deck HTS; 5-hydroxytryptamine receptor 5A (Homo sapiens), P47898; HTR5A cell line, inverse agonism; inhibition, % at 9.3 µM; hit rate 0.083% among 340,000; in the data active means inhibition mostly above about 23%, no sharp cut-off; inactive means mostly below about 18%;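 further: 0% = cells with DMSO and 100% = no-cell wells with DMSO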
HTR5A ag = HTR5A agonists in luminescence cell assay, primary screen, counter-screen for OPRM1-OPRD1 heterodimer agonist project, full-deck HTS; 5-hydroxytryptamine receptor 5A (Homo sapiens), P47898; cell-based; activation, % at 9.3 µM; hit rate 0.61% among 340,000; AID 504692, 2011; in the data active means activation mostly above about 9.5%, no sharp cut-off; inactive means mostly below about 7.6%;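 further: 0% = cells with vehicle only and 100% = reference agonist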
beta cell repl = inducers of MIN6 beta-cell proliferation, primary screen, ATP luminescence, uHTS; MIN6 cells proliferation, ATPlite luminescence, 48 h; cells starved in 0.2% serum; 100% = growth in 10% serum; proliferation, % at 10 µM; hit rate 0.29% among 330,000; AID 2380, 2010;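 active means compounds whose signal lies at least 3.5 SD above the mean of all wells on their plate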;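 further: 0% = DMSO-treated cells in low-serum medium and 100% = 10% serum control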
MOR-DOR inv ag = inverse agonists of MOR-DOR heterodimerization, primary screen, cell-based, luminescence. AID 504357, 2011. hit rate 0.21% among 340,000. Mu-type opioid receptor (Homo sapiens) + Delta-type opioid receptor (Homo sapiens), …. cell-based MOR-DOR heterodimer luminescence, inverse agonism. inhibition, % at 9.3 µM; in the data active means inhibition above about 22%, passing the limit was not always enough;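 further: 0% = cells with DMSO and 100% = wells without cells with DMSO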
MOR-DOR ag = agonists of OPRM1-OPRD1 heterodimerization, primary screen, cell-based, luminescence; Mu-type opioid receptor (Homo sapiens) + Delta-type opioid receptor (Homo sapiens), …; cells; activation, % at 9.3 µM; hit rate 0.3% among 340,000; AID 504326, 2011; in the data active means activation above about 18%;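 further: 0% = vehicle-treated cells and 100% = reference agonist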
pCIP destab = p/CIP-EGFP fusion destabilizers, primary screen, fluorescence, F442A cells; Q05BA5; 16 h; decrease of EGFP signal, % at 10 µM; hit rate 0.01% among 290,000; AID 1984, 2009;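 active means EGFP signal decrease of at least 30% at 10 µM or well 3 SD below plate mean, unless failing retest; inactive means the rest, including hits failing retest or dose response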
Target sequence (Q05BA5 1-1403): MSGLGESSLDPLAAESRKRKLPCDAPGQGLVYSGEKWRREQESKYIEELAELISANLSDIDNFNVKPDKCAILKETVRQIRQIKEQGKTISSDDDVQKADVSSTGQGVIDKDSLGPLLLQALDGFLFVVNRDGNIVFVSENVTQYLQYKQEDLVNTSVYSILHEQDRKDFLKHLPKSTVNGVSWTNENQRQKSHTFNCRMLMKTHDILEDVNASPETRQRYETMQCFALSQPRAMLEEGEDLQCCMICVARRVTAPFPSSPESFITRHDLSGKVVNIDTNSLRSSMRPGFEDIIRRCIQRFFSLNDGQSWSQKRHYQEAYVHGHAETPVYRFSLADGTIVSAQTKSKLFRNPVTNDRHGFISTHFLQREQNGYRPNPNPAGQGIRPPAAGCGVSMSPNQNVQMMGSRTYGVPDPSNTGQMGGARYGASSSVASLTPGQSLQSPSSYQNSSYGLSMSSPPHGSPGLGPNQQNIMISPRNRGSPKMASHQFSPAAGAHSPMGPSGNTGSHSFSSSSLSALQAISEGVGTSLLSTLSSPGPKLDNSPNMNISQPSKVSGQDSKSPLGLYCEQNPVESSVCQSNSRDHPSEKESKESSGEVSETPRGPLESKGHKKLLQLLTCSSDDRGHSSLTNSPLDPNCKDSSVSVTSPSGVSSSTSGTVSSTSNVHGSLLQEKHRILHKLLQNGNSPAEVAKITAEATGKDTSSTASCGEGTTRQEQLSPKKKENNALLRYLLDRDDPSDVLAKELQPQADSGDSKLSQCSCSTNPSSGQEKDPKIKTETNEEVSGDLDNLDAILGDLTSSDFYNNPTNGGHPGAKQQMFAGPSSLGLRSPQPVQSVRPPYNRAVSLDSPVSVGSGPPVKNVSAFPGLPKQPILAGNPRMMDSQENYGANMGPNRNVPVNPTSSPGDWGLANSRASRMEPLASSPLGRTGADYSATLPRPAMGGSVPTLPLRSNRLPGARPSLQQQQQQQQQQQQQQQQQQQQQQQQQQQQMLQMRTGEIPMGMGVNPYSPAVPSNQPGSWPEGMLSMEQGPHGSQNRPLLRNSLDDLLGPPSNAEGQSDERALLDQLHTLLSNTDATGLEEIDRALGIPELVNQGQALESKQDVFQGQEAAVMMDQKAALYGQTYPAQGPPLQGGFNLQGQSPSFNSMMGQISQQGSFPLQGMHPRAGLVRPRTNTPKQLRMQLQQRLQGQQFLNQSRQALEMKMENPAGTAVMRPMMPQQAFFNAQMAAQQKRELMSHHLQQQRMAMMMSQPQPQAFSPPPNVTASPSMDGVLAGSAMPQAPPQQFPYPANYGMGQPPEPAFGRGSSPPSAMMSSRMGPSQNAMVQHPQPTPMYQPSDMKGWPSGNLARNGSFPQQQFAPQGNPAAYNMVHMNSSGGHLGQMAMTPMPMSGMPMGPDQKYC
Numbers without * were called inactive.

What do the screens show for `Cc1c(/C=N\NC(=O)c2csc3ccccc23)cnn1C`?
HTR5A inv ag: -50; HTR5A ag: 11*; beta cell repl: 2; MOR-DOR inv ag: 3; MOR-DOR ag: -1; pCIP destab: -8

What do the screens show for `CCOC(=O)c1cnn(-c2ccccc2)c1NC(=O)CN1CCOCC1`?
HTR5A inv ag: -15; HTR5A ag: 13*; beta cell repl: -3; MOR-DOR inv ag: -5; MOR-DOR ag: 1; pCIP destab: -7

How did Cc1c(NCc2nc3ccccc3[nH]2)c(=O)n(-c2ccccc2)n1C do in these assays?
HTR5A inv ag: -21; HTR5A ag: 12*; beta cell repl: -2; MOR-DOR inv ag: 8; MOR-DOR ag: -1; pCIP destab: -2

How did CCOC(=O)C1CCN(CC(O)COCc2ccc(Cl)cc2)CC1 (stereo unspecified) do in these assays?
HTR5A inv ag: -44; HTR5A ag: 12*; beta cell repl: 4; MOR-DOR inv ag: 15; MOR-DOR ag: -3; pCIP destab: -7

How did CCOC(=O)C(=CNc1cc(C)nn1-c1ccc(Cl)cc1)C(=O)OCC do in these assays?
HTR5A inv ag: -36; HTR5A ag: 10*; beta cell repl: 2; MOR-DOR inv ag: -42; MOR-DOR ag: 8; pCIP destab: -6

Results for Cc1cccc(NC(=S)N(CCN(C)C)C(C)c2cccnc2)c1 (stereo unspecified) ?
HTR5A inv ag: 24; HTR5A ag: -3; beta cell repl: -3; MOR-DOR inv ag: 3; MOR-DOR ag: -1; pCIP destab: 9

What do the screens show for `COc1cc(C(=O)ON=C2C3CC4CC(C3)CC2C4)cc(OC)c1OC`?
HTR5A inv ag: -42; HTR5A ag: 12*; beta cell repl: -6; MOR-DOR inv ag: -48; MOR-DOR ag: 10; pCIP destab: -4

What do the screens show for `COc1ccc(/C=C2/SC(=S)N(CCC(=O)N3CCN(C)CC3)C2=O)cc1`?
HTR5A inv ag: -20; HTR5A ag: 14*; beta cell repl: -4; MOR-DOR inv ag: -22; MOR-DOR ag: 3; pCIP destab: 14

How did O=C(COc1cccc(C(F)(F)F)c1)Nc1cccc(S(=O)(=O)NC2=NCCCCC2)c1 do in these assays?
HTR5A inv ag: -5; HTR5A ag: 2; MOR-DOR inv ag: -10; MOR-DOR ag: 2

What do the screens show for `Cc1cc(C)c(C)c(S(=O)(=O)N2CCN(C(=O)CNC(=O)c3ccco3)CC2)c1C`?
HTR5A inv ag: 0; HTR5A ag: 14*; beta cell repl: 3; MOR-DOR inv ag: -4; MOR-DOR ag: 1

Results for O=c1[nH]nc(-c2n[nH]c(=O)o2)o1 ?
HTR5A inv ag: 5; HTR5A ag: -1; MOR-DOR inv ag: 9; MOR-DOR ag: -2

How did NC(=O)C[C@H](NC(=O)c1ccc(Cl)cc1)C(=O)OCc1ccccc1 do in these assays?
HTR5A inv ag: -13; HTR5A ag: 5; beta cell repl: -3; MOR-DOR inv ag: -1; MOR-DOR ag: 0

How did Cc1cnc(C(=O)OCC(=O)NCc2ccccc2)cn1 do in these assays?
HTR5A inv ag: 9; HTR5A ag: 1; beta cell repl: 3; MOR-DOR inv ag: 14; MOR-DOR ag: -3; pCIP destab: -1

How did Fc1ccc(NC(=S)NNc2ncc(C(F)(F)F)cc2Cl)c(F)c1 do in these assays?
HTR5A inv ag: 39*; HTR5A ag: -15; beta cell repl: -5; MOR-DOR inv ag: 56*; MOR-DOR ag: -10; pCIP destab: -19

Results for COc1ccc(C(=O)NC(=S)N2CCN(c3ccccc3O)CC2)cc1 ?
HTR5A inv ag: 2; HTR5A ag: -1; beta cell repl: -4; MOR-DOR inv ag: -11; MOR-DOR ag: 3

What do the screens show for `O=C(CN1C(=O)NC2(CCCC2)C1=O)N1CCN(S(=O)(=O)c2ccccc2F)CC1`?
HTR5A inv ag: 16; HTR5A ag: -7; beta cell repl: -4; MOR-DOR inv ag: 18; MOR-DOR ag: -3; pCIP destab: 3

How did C/C(=N\Nc1nc2ccccc2[nH]1)c1ccccn1 do in these assays?
HTR5A inv ag: 20; HTR5A ag: -8; beta cell repl: -4; MOR-DOR inv ag: 61*; MOR-DOR ag: -11; pCIP destab: 8

Results for O=C(CCc1nc2ccccc2c(=O)[nH]1)N1CCN(S(=O)(=O)c2ccc(F)cc2)CC1 ?
HTR5A inv ag: -7; HTR5A ag: 1; beta cell repl: 2; MOR-DOR inv ag: 17; MOR-DOR ag: -4

What do the screens show for `Cc1ccc2nc(C)cc(C(=O)OCC(=O)c3ccc(Cl)c([N+](=O)[O-])c3)c2c1`?
HTR5A inv ag: 41*; HTR5A ag: -9; beta cell repl: -4; MOR-DOR inv ag: 79*; MOR-DOR ag: -19; pCIP destab: -6

Results for CCOC(=O)C(=CNc1ccc(NC2=NCC(C)S2)cc1)C(=O)OCC (stereo unspecified) ?
HTR5A inv ag: -26; HTR5A ag: 9.8*; MOR-DOR inv ag: -18; MOR-DOR ag: 4; pCIP destab: -1

What do the screens show for `COc1ccc(C2=Nn3c(nnc3-c3cccnc3)SC2)cc1`?
HTR5A inv ag: -3; HTR5A ag: -5; MOR-DOR inv ag: 15; MOR-DOR ag: -3; pCIP destab: 1

Results for CC(C)(C)S(=O)N1Cc2cn(Cc3ccccc3)c(=O)cc2[C@H]1CCO (stereo partly specified) ?
HTR5A inv ag: 17; HTR5A ag: -5; MOR-DOR inv ag: 9; MOR-DOR ag: -2

What do the screens show for `Cc1ccc(S(=O)(=O)NCc2ccc(C(=O)N3CCN(c4ccc([N+](=O)[O-])cc4)CC3)cc2)cc1`?
HTR5A inv ag: 0; HTR5A ag: 11*; beta cell repl: -3; MOR-DOR inv ag: -20; MOR-DOR ag: 4; pCIP destab: -11

How did CCCN1C2=C(C(=O)CC(C)(C)C2)C(c2ccc(F)cc2)C2=C1c1ccccc1C2=O (stereo unspecified) do in these assays?
HTR5A inv ag: 11; HTR5A ag: -3; beta cell repl: -4; MOR-DOR inv ag: 23; MOR-DOR ag: -4; pCIP destab: -4

How did Cn1c(-c2c(N)n(C3CCCC3)c3nc4ccccc4nc23)nc2ccccc21 do in these assays?
HTR5A inv ag: 9; HTR5A ag: -3; beta cell repl: -5; MOR-DOR inv ag: -40; MOR-DOR ag: 7; pCIP destab: -10

Results for COc1cc(C(=O)O/N=C2\C=CC(=O)C=C2C)cc(OC)c1OC ?
HTR5A inv ag: -6; HTR5A ag: 2; beta cell repl: 1; MOR-DOR inv ag: -11; MOR-DOR ag: 2; pCIP destab: -2

Compound activity: PubChem BioAssay, several laboratories
